A short description of test [1]: ATG_TGFb_CIS: Attagene CIS-FACTORIAL HepG2 Assay for human Transforming Growth Factor (TGF) (AID 2282967; active = hit-call score of the fitted dose curve at least 0.9, where 1 is the maximum; inactive = score below 0.9). The note with it: HepG2 Attagene CIS TGFb reporter, mRNA transcription; actives raise or lower the signal. An outline of the steps:
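HepG2 cells transiently transfected with cis-promoter-driven multiplexed reporter units; 24 h compound exposure. Reporter mRNA measured by RT-PCR, 6-FAM labeling, HpaI digestion and capillary electrophoresis; bidirectional fit versus DMSO baseline.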

Test [2] can be described thus: ATG_VDRE_CIS: Attagene CIS-FACTORIAL HepG2 Assay for human Vitamin D Receptor Element (VDRE) (AID 2282968; active = hit-call score of the fitted dose curve at least 0.9, where 1 is the maximum; inactive = score below 0.9). The note with it: HepG2 VDRE cis-reporter transcription, actives raise or lower the signal. An outline of the steps: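 In transiently transfected HepG2 liver cells, gain or loss of reporter mRNA after 24 h exposure is scored relative to DMSO, using fluorescence detection by capillary electrophoresis of RT-PCR products.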

For test [3], the target named is Nuclear receptor subfamily 1 group I member 3 (Homo sapiens) (UniProt Q14994). The test is described as follows: ATG_CAR_TRANS: Attagene TRANS-FACTORIAL HepG2 Assay for human Constitutive Androstane Receptor (CAR) (AID 2282969).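 Also: activators raise reporter mRNA above DMSO so AC50 marks induction.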 The following applies: HepG2 Attagene TRANS-FACTORIAL CAR reporter. An outline of the steps: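 Readout is reporter mRNA induction, quantified by fluorescent primer extension and capillary electrophoresis after RT-PCR. Cells were HepG2 transiently carrying chimeric NR-Gal4 constructs with GAL4-UAS reporters, treated for 24 h; activity scored upward from DMSO.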

In test [4] the target is X-box-binding protein 1 (Homo sapiens) (UniProt P17861). The test is described as follows: ATG_Xbp1_CIS: Attagene CIS-FACTORIAL HepG2 Assay for human X-box Binding Protein 1 (XBP1) (AID 2282972; active = hit-call score of the fitted dose curve at least 0.9, where 1 is the maximum; inactive = score below 0.9). The following applies: HepG2 XBP1 cis-element reporter, Attagene multiplex; actives raise or lower the signal. Summed up: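 HepG2 cells transiently transfected with multiple cis-element reporter units report endogenous TF activity; 24 h exposure, then reporter mRNA measured by RT-PCR, 6-FAM labelling, HpaI digestion and capillary electrophoresis. Bidirectional fitting versus DMSO.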

Test [5] addresses Androgen receptor (Homo sapiens) (UniProt P10275). The test can be described thus: ATG_AR_TRANS: Attagene TRANS-FACTORIAL HepG2 Assay for human Androgen Receptor (AR) (AID 2282973). The note with it: HepG2 Attagene TRANS-FACTORIAL AR reporter transcription. An outline of the steps:
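Readout is reporter transcript abundance, quantified by fluorescent RT-PCR products separated on capillary electrophoresis. Human HepG2 liver cells carried transiently transfected NR-Gal4 chimera plus GAL4-UAS reporter constructs and were dosed for 24 h; activity scored upward versus DMSO.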

The nature of test [6]: ATG_GAL4_TRANS: Attagene TRANS-FACTORIAL HepG2 Assay for GAL4 (Internal Marker) (AID 2282976). The following applies: HepG2 Attagene TRANS GAL4 internal marker reporter. Summed up:
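RT-PCR/capillary electrophoresis readout of reporter mRNA. HepG2, transient MRTU transfection (GAL4-UAS reporters), 24 h compound exposure. Background-control endpoint, positive direction vs DMSO baseline.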

The target of test [7] is Estrogen-related receptor gamma (Homo sapiens) (UniProt P62508). The test is described as follows: ATG_ERRg_TRANS: Attagene TRANS-FACTORIAL HepG2 Assay for human Estrogen-Related Receptor gamma (ERRg) (AID 2282977).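 Also: hits increase reporter signal over DMSO so potencies reflect activators.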 The following applies: HepG2 Attagene TRANS reporter, ERRg transactivation. An outline of the steps: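 HepG2 cells transiently transfected with multiplexed GAL4-UAS reporter units and chimeric NR-Gal4 constructs were exposed to test chemicals for 24 h. Reporter mRNA was measured by RT-PCR, 6-FAM primer extension, HpaI digestion and capillary electrophoresis; gain-of-signal versus DMSO.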

For test [8], the target named is Glucocorticoid receptor (Homo sapiens) (UniProt P04150). The test is described as follows: ATG_GR_TRANS: Attagene TRANS-FACTORIAL HepG2 Assay for human Glucocorticoid Receptor (GR) (AID 2282978).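 Also: activators score as hits since higher reporter transcript over DMSO is fitted.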 The note with it: HepG2 Attagene TRANS GR reporter, mRNA transcription. Summed up:
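Transient MRTU transfection of HepG2 (GAL4-UAS reporters, exogenous NR-GAL4 chimeras), 24 h dosing. Readout: reporter transcript via RT-PCR + capillary electrophoresis fluorescence. Positive direction vs DMSO baseline.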

Test [9] addresses Bile acid receptor (Homo sapiens) (UniProt Q96RI1). The test can be described thus: ATG_FXR_TRANS: Attagene TRANS-FACTORIAL HepG2 Assay for Farnesoid X Receptor (FXR) (AID 2282979).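 Also: hits raise reporter mRNA above DMSO so AC50 marks FXR activation.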 The note with it: HepG2 Attagene TRANS FXR-GAL4 reporter transcription. Summed up: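 Read-out: fluorescent reporter transcripts quantified by capillary electrophoresis after RT-PCR of total RNA. Source cells were HepG2 transiently carrying chimeric NR-GAL4 plus GAL4-UAS reporter units, dosed 24 h. Activity fitted upward relative to DMSO baseline.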

Test [10] addresses Oxysterols receptor LXR-beta (Homo sapiens) (UniProt P55055). The test can be described thus: ATG_LXRb_TRANS: Attagene TRANS-FACTORIAL HepG2 Assay for human Liver X Receptor beta (LXRb) (AID 2282981). The note with it: HepG2 Attagene TRANS GAL4-LXRb reporter, mRNA. An outline of the steps: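 Cells: HepG2, transiently transfected with GAL4-UAS reporter units plus LXRb-Gal4 fusion. Treatment: 24 h. Detection: reporter mRNA by RT-PCR, 6-FAM labelling, HpaI digestion, capillary electrophoresis.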

A short description of test [11]: ATG_M_06_TRANS: Attagene TRANS-FACTORIAL HepG2 Assay for M06 Transcription Factor (Internal Marker) (AID 2282983). The following applies: HepG2 Attagene TRANS M06 internal marker reporter. Summed up: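 After a 24 h chemical treatment of transfected HepG2, RNA underwent DNase I treatment, reverse transcription and reporter-specific PCR; labelled, HpaI-digested products were sized by capillary electrophoresis. Signal increase relative to DMSO defined activity.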

Test [12] is described as follows: ATG_M_32_TRANS: Attagene TRANS-FACTORIAL HepG2 Assay for M32 Transcription Factor (Internal Marker) (AID 2282984).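 Also: transcript level of a background control reporter unit measured by RT-PCR and capillary electrophoresis.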 The note with it: HepG2 Attagene TRANS M32 internal marker reporter. An outline of the steps: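 Using transiently transfected HepG2 cells exposed to test chemicals for 24 h, reporter transcripts are converted to labelled cDNA fragments and quantified by capillary electrophoresis. DMSO defines the activity baseline.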

For test [13], the target named is Nuclear receptor subfamily 4 group A member 2 (Homo sapiens) (UniProt P43354). The test can be described thus: ATG_NURR1_TRANS: Attagene TRANS-FACTORIAL HepG2 Assay for human Nuclear Receptor Related Protein 1 (NURR1) (AID 2282985). The following applies: HepG2 Attagene TRANS reporter, mRNA readout. An outline of the steps: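 Cells: HepG2, transiently transfected. Exposure: 24 h. Detection: fluorescence of labelled RT-PCR products separated by capillary electrophoresis; upward fit versus DMSO.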

Test [14] concerns the target Transcriptional activator Myb (Homo sapiens) (UniProt P10242). The test is described as follows: ATG_Myb_CIS: Attagene CIS-FACTORIAL HepG2 Assay for human Myeloblastosis (Myb) Proto-Oncogene Transcription Factor (AID 2282986; active = hit-call score of the fitted dose curve at least 0.9, where 1 is the maximum; inactive = score below 0.9). The note with it: HepG2 Attagene CIS-FACTORIAL Myb reporter transcription; actives raise or lower the signal. Summed up:
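HepG2, transient MRTU transfection (cis-element promoters, endogenous TF activity), 24 h compound exposure. Readout: reporter mRNA via RT-PCR, 6-FAM labeling, HpaI digest, capillary electrophoresis. Gain/loss fit vs DMSO.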

In test [15] the target is Nuclear respiratory factor 1 (Homo sapiens) (UniProt Q16656). The test is described as follows: ATG_NRF1_CIS: Attagene CIS-FACTORIAL HepG2 Assay for human Nuclear Respiratory Factor 1 (NRF1) Orphan Gene (AID 2282987; active = hit-call score of the fitted dose curve at least 0.9, where 1 is the maximum; inactive = score below 0.9). The note with it: HepG2 NRF1 cis-element reporter, Attagene multiplex; actives raise or lower the signal. An outline of the steps: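 Endogenous NRF1-driven reporter transcription measured in transiently transfected human HepG2 liver cells. Readout: reporter mRNA by RT-PCR and capillary electrophoresis with fluorescence detection, 24 h post-dosing. Gain or loss of signal fitted relative to DMSO baseline.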

The target in test [16] is Estrogen receptor (Homo sapiens) (UniProt P03372). The test can be described thus: ATG_ERa_TRANS: Attagene TRANS-FACTORIAL HepG2 Assay for human Estrogen Receptor alpha (ERa) (AID 2282970). The following applies: HepG2 Attagene TRANS ERa GAL4 reporter, mRNA. An outline of the steps: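 After 24 h of compound treatment, RNA from HepG2 cells bearing transfected GAL4-UAS reporter constructs is converted to cDNA, amplified and fluorescently labelled. Capillary electrophoresis resolves the ERa-linked reporter; DMSO serves as negative control.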

In test [17] the target is Oxysterols receptor LXR-alpha (Homo sapiens) (UniProt Q13133). The test can be described thus: ATG_LXRa_TRANS: Attagene TRANS-FACTORIAL HepG2 Assay for human Liver X Receptor alpha (LXRa) (AID 2282980). The following applies: HepG2 Attagene TRANS reporter, LXRa transactivation. An outline of the steps: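 Read-out: reporter transcript levels by RT-PCR plus capillary electrophoresis, fluorescence intensity. Transiently transfected HepG2, exogenous NR-GAL4 chimera, GAL4-UAS reporters; 24 h compound exposure. Activity = increase over DMSO negative control.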

The target in test [18] is Steroid hormone receptor ERR1 (Homo sapiens) (UniProt P11474). The test is described as follows: ATG_ERRa_TRANS: Attagene TRANS-FACTORIAL HepG2 Assay for human Estrogen-Related Receptor alpha (ERRa) (AID 2282971). The note with it: HepG2 Attagene TRANS reporter, ERRa transactivation. Summed up: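 Transfected HepG2, 24 h dosing, ERRa-Gal4 chimera driving GAL4-UAS reporter. Readout: reporter mRNA via RT-PCR plus capillary electrophoresis (fluorescence). Positive direction vs DMSO control.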

Test [19] in a line: ATG_M_19_TRANS: Attagene TRANS-FACTORIAL HepG2 Assay for M19 Transcription Factor (Internal Marker) (AID 2282974). The note with it: HepG2 Attagene TRANS-FACTORIAL M19 internal marker reporter. Summed up:
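24 h chemical exposure of transiently transfected HepG2 (MRTU library). RNA → oligo(dT) RT → PCR → 6-FAM labelling → HpaI cut → CE fluorescence. Positive-direction fit vs DMSO baseline; background internal-marker readout.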

Drawing on PubChem BioAssay (EPA / NIEHS), this text covers outcome and AC50 for five molecules.

Records with an inconclusive call do not appear. Active and inactive are the calls of the source. The calls were made as follows, unless noted: active = hit-call score of the fitted dose curve at least 0.9, where 1 is the maximum; inconclusive = response in the unintended direction; inactive = score below 0.9.

Nuclear receptor subfamily 1 group I member 3 (Homo sapiens), sequence (Q14994 whole entry, looked up, the tested form may be a part): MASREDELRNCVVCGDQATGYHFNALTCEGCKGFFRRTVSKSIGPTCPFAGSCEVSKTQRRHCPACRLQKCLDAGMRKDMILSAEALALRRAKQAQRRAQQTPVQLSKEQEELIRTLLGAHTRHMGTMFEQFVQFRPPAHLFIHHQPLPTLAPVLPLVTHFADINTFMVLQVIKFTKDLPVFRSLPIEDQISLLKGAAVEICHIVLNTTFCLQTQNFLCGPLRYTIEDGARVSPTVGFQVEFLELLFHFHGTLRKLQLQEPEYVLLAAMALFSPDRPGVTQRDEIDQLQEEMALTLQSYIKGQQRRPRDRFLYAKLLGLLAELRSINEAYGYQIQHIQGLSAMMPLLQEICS
Nuclear respiratory factor 1 (Homo sapiens), sequence (Q16656 whole entry, looked up): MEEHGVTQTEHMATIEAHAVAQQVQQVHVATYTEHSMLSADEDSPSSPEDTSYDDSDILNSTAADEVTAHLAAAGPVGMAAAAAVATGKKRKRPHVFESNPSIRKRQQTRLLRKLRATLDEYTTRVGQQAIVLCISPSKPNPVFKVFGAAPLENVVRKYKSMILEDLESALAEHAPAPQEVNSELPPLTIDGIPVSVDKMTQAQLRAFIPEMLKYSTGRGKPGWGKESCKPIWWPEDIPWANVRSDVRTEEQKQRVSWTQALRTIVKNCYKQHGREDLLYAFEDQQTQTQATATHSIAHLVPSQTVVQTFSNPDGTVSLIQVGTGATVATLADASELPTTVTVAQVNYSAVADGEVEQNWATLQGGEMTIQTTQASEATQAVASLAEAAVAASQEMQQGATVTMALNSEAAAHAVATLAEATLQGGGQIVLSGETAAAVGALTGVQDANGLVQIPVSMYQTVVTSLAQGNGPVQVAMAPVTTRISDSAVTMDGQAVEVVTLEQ
Bile acid receptor (Homo sapiens), sequence (Q96RI1 whole entry, looked up, the tested form may be a part): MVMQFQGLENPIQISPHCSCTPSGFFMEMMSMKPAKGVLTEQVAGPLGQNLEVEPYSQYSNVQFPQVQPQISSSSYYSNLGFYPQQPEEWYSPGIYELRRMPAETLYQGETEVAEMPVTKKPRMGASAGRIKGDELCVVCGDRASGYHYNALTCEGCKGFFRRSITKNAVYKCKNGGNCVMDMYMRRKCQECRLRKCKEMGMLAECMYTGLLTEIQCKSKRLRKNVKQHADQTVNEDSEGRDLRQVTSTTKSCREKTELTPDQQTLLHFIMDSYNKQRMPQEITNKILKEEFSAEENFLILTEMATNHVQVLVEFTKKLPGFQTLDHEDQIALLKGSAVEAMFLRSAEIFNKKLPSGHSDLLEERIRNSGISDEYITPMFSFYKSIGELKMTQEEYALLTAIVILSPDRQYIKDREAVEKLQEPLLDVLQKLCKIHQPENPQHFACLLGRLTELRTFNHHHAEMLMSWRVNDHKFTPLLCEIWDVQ
Oxysterols receptor LXR-beta (Homo sapiens), sequence (P55055 whole entry, looked up, the tested form may be a part): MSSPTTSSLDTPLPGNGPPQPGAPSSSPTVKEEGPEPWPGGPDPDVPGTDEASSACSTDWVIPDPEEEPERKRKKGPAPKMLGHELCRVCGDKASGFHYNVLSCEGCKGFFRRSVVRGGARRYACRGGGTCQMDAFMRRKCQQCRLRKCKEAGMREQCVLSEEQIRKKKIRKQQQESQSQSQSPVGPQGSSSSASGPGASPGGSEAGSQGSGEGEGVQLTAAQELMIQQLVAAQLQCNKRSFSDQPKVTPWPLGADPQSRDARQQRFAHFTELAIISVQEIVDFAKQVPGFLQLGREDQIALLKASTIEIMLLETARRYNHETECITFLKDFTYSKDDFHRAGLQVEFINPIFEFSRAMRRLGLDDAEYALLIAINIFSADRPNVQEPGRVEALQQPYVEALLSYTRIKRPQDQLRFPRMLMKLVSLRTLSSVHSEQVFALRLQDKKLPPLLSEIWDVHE
Transcriptional activator Myb (Homo sapiens), sequence (P10242 whole entry, looked up): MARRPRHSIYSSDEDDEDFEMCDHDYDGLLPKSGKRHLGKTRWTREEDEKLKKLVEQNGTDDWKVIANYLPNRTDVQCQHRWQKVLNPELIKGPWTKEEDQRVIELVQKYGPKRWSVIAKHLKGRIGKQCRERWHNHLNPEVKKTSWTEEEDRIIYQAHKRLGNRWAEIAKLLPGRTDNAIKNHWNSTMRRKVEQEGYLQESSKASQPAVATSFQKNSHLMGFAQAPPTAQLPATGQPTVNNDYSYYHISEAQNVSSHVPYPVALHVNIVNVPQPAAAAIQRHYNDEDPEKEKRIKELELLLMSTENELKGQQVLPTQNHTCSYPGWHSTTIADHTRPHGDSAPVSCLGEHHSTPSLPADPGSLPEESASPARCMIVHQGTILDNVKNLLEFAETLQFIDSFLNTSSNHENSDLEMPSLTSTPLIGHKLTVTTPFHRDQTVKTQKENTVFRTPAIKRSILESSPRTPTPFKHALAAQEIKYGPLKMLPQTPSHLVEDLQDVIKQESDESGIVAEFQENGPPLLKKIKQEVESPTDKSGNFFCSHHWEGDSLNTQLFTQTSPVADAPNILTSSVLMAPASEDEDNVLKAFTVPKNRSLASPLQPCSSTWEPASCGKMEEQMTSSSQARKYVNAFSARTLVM
Androgen receptor (Homo sapiens), sequence (P10275 whole entry, looked up, the tested form may be a part): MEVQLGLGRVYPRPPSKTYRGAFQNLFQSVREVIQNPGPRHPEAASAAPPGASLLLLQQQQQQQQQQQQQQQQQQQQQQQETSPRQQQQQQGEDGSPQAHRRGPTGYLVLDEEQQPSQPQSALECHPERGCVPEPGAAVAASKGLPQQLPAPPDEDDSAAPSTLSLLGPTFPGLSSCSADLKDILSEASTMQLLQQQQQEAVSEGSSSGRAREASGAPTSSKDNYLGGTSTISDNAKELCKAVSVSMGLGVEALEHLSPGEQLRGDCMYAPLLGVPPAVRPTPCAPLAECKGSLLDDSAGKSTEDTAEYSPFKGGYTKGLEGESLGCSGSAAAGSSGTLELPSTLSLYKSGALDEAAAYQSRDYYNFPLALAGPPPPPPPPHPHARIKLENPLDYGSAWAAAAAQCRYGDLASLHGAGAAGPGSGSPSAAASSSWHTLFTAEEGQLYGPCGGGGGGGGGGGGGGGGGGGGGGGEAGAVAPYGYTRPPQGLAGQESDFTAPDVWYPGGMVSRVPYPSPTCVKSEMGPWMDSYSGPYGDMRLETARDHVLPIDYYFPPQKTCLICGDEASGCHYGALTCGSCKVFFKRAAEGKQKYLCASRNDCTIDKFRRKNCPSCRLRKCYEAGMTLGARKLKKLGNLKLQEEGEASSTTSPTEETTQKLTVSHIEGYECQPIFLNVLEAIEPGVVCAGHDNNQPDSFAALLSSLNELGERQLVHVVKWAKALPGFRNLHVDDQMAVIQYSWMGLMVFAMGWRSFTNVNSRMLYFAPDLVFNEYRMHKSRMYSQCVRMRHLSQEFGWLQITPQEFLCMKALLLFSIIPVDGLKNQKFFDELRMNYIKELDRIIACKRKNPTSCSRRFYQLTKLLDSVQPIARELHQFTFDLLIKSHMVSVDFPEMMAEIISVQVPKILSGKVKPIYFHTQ
X-box-binding protein 1 (Homo sapiens), sequence (P17861 whole entry, looked up): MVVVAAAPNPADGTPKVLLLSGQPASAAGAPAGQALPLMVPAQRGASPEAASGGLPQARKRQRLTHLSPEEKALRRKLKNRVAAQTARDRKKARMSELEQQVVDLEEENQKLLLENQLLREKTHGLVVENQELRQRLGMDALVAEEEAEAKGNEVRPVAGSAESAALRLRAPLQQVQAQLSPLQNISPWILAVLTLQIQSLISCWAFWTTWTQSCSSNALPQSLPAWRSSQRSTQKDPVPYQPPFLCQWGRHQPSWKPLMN
Estrogen-related receptor gamma (Homo sapiens), sequence (P62508 whole entry, looked up, the tested form may be a part): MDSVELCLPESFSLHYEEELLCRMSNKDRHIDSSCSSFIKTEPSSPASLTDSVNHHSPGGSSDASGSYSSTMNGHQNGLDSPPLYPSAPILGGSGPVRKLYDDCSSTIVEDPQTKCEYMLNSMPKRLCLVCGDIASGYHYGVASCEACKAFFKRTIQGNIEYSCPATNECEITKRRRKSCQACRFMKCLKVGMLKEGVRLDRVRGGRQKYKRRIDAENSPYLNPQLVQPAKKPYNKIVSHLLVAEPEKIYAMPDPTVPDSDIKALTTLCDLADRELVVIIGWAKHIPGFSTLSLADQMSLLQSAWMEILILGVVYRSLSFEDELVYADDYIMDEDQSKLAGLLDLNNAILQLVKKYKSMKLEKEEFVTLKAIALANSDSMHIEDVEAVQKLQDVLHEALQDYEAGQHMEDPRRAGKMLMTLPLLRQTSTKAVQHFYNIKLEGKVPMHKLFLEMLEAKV
Glucocorticoid receptor (Homo sapiens), sequence (P04150 whole entry, looked up, the tested form may be a part): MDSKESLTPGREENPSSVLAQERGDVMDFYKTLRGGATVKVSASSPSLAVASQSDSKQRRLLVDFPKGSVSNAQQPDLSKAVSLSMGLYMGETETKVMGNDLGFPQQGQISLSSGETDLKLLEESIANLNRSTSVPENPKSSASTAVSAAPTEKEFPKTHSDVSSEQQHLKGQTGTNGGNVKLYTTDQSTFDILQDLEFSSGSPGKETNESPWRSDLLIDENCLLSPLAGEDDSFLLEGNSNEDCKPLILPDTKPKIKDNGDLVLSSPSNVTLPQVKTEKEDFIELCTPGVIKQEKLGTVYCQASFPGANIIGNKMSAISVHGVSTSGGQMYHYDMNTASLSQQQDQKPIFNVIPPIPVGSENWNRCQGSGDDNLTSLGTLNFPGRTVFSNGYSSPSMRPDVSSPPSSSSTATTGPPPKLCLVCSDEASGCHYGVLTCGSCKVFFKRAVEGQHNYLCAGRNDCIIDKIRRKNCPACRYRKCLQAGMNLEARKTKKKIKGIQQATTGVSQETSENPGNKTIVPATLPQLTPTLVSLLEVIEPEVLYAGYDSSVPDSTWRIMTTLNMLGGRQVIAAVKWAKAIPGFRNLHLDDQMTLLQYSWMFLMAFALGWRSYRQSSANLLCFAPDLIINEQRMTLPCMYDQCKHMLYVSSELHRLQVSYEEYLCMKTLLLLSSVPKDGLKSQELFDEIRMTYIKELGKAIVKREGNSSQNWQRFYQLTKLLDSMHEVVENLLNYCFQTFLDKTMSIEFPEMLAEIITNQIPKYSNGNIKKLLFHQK

With `CC1(C)COP(Oc2ccccc2)OC1`, the molecule was classed as inactive in test [1], in test [2], in test [3], in test [4], in test [5] and in test [6]. Further, the outcome in test [7], in [8], in [9], in test [10], in [11] and in test [12] was inactive. In addition, the call in test [13], in test [14] and in [15] was inactive.

On to `CC(C)(C1CCC(O)CC1)C1CCC(O)CC1` (stereo not given), for which the outcome in test [1], in test [2], in test [3], in test [4], in [17] and in test [10] was inactive. The outcome in [11], in test [13], in test [14] and in test [15] was inactive. The AC50 in test [16] is 11.2 µM (active).

In the case of `c1cc[c]([Sb]([c]2ccccc2)[c]2ccccc2)cc1`, in test [1], the AC50 is 41.1 µM (active). Besides, the result in test [2], in test [3], in test [4], in test [5], in test [9] and in test [11] was inactive. The molecule was classed as inactive in test [12], in [14] and in test [15].

Take `CCCCOP(=O)(CCCC)OCCCC`: the result in test [1], in test [3], in [18], in [4], in test [5] and in test [19] was inactive. Further, the call in [6], in [7], in test [9], in [11], in test [12] and in test [14] was inactive. The result in test [15] was inactive. The AC50 in [2] is 17.7 µM (active).

Turning to `CC(C)(C)c1ccccc1O`, the outcome in [1], in test [3], in [19], in [8], in test [10] and in [12] was inactive. For the same molecule, the molecule was called inactive in test [14]. Further, the AC50 in test [2] is 129 µM (active); in test [4] it was 165 µM (active); in test [15] it was 100 µM (active).
